# Bioassay records (PubChem BioAssay)
# A selection: hits, their analogues and other compounds. The true share with any hit is near 3.6%.
# Rango complex inh: Rango-importin beta binding inhibition. Potency, µM (highest dose often 92.2 µM), for inactives: top-dose inhibition of complex formation. Rango CFP/YFP FRET sensor + importin beta, 45 min. 0.031% of 340,000 active. Q14974; calls by dose curve;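 note: potency is the fitted concentration of half-maximal effect; 0% = DMSO wells and 100% = buffer wells lacking importin beta; nearly all actives have a fitted effect of over 15% in size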
#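 FRET biosensor Rango (snurportin 1 IBB between N-terminal EYFP and C-terminal Cerulean), 50 nM in PBS/1 mM DTT/0.02% Tween-20/0.1% BSA, preincubated 5 min RT with compound; 0.125 microM importin beta added, 45 min RT, CFP/YFP FRET ratio read.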
# GCN5L2 inh: blocks human GCN5L2 histone acetyltransferase; Q92830; GCN5L2 HAT assay, ThioGlo1 CoA-SH fluorescence; Potency, µM (series often up to 58.9 µM), inactives show top-dose activity change, negative = inhibition, actives largely listed as inhibitors; 0.21% of 390,000 active; AID 504327; note: potency is the fitted concentration of half-maximal effect; % is set by controls: 0 for no effect and ±100 for the full control effect
# Target sequence (Q92830 whole entry, looked up): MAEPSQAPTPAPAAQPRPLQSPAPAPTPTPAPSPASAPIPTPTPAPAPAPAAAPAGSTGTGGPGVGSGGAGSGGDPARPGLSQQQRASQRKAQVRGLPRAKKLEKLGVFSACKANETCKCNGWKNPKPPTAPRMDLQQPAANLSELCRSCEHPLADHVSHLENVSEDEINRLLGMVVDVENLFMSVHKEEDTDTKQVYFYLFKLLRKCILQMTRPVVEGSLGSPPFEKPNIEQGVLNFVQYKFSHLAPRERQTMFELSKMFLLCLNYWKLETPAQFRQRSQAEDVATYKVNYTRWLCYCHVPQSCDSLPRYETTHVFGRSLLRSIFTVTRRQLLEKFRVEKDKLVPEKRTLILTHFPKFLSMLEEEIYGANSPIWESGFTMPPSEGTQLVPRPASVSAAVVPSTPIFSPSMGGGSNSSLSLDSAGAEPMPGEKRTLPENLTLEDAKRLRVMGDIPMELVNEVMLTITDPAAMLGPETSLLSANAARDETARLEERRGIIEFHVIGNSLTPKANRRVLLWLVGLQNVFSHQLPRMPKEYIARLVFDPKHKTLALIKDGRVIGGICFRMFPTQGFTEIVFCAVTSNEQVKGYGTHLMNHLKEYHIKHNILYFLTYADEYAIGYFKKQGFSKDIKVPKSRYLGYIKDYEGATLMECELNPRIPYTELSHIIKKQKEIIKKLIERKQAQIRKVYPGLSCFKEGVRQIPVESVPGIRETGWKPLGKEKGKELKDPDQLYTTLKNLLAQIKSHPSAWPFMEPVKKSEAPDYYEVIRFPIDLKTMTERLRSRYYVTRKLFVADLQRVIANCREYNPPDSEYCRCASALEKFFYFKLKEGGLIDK
#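 GCN5L2 (20 nM) in 50mM HEPES pH 7.5, 0.1mM EDTA, 0.01% Tween-20 preincubated 15 min with compounds at room temperature. Reaction started with H3(1-25) 75uM, acetyl-CoA 70uM, ThioGlo1 50uM; CoA-thiol fluorescence (Ex340/Em540) read at 0 and 20 min.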
# PLK1 PBD inh: blocks phosphopeptide binding to human PLK1 polo-box domain; Potency, µM, for the others: max response, negative = inhibition, usual class: inhibitors; AID 720504; 2.8% of 360,000 active; Plk1 PBD binding of FITC phosphopeptide, fluorescence polarization; P53350; note: potency is the fitted concentration of half-maximal effect; series mostly up to about 57 µM; % is set by controls: 0 for no effect and ±100 for the full control effect; nearly all actives have a fitted effect of over 65% in size
# PI5P4Ka inh: blocks human PI5P4K alpha kinase activity. P48426. PI5P4Kalpha enzyme, ADP-Glo luminescence, 60 min; active compounds read low. max response, %. 1.2% of 330,000 active. AID 652105; active = max response of -50% or lower; inconclusive = between -30% and -50%; inactive = -30% or higher; note: value at the top dose of about 77 µM; % is set by controls: 0 for no effect and ±100 for the full control effect
#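 Controls without substrate or without enzyme flank wells where PI5P4Kalpha converts substrate using 5 microM ATP (final). Incubation lasts 60 minutes at room temperature; ADP formed is read by ADP-Glo luminescence.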
# Rango release inh: inhibitors of RanGTP-induced Rango-importin beta complex dissociation; Potency, µM (series often up to 46.1 µM), without a hit: top-dose activity change, negative = inhibition; AID 540253; Biochemical FRET Rango-importin beta, RanGTP-induced dissociation; 0.071% of 340,000 active; calls by dose curve; note: potency is the fitted concentration of half-maximal effect; % of control where 0% means no effect; nearly all actives have a fitted effect of over 45% in size
#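 Two FRET readings bracket the reaction: one 5 min after compound meets Rango–importin beta, another 45 min after RanGTP-RCC1 (0.6 uM Ran, 0.2 uM RCC1, 2 mM GTP) is added. Only the second defines inhibition.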
# VDR inh: vitamin D3 receptor (human) inhibition; P11473; VDR-SRC2-3 peptide fluorescence polarization, 2 h; Potency, µM, for the others: max response, negative = inhibition, usual class: inhibitors; 0.93% of 400,000 active; AID 504847; note: potency is the fitted concentration of half-maximal effect; % is set by controls: 0 for no effect and ±100 for the full control effect
#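 Fluorescence polarization assay measuring small-molecule disruption of VDR binding to the coregulator peptide SRC2-3. Compounds were pin-transferred (23 nl) into the reagent mix and incubated 2 h at room temperature before reading.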
# * = called active by the depositor; ? = inconclusive; / = no result given; ! = not confirmed by another sample. Unless noted, calls come from the whole dose curve; as a rule, active = well fitted curve in the direction sought with a large enough effect; inconclusive = small, poorly fitted or top-dose-only effect, or another doubt; inactive = no such curve, though single readings can be large; an effect the other way counts as inactive or inconclusive.
SMILES,Rango complex inh,GCN5L2 inh,PLK1 PBD inh,PI5P4Ka inh,Rango release inh,VDR inh
CCN1C(=O)/C(=C/c2ccc(OCc3ccc(C(=O)O)cc3)c(Cl)c2)NC1=S,?,-12%,?,?,?,?
CC(C)(C)C(=O)NC1(C(F)(F)F)C(=O)Nc2c1c(=O)[nH]c(=O)n2-c1ccccc1 (stereo not drawn),/,-8%,/,/,/,-7%
Cc1ccc(-c2ccc(/C=N/NC(N)=S)o2)cc1,-5%,-14%,6µM*,-22,7%,89µM*
O=C(O)CSc1nc2ccccc2[nH]1,4%,0%,27µM*,-9,-3%,?
COc1ccc(CNC(=O)CSc2nnc3c(n2)[nH]c2ccccc23)cc1,5%,-5%,-2%,-7,0%,-1%
Oc1cccc(/C=N/N2CCCCC2)c1O,-3%,-1%,5%,2,-2%,-3%
C=CCn1c(SCc2nc3sc(C(=O)O)c(C)c3c(=O)[nH]2)nnc1-c1ccccc1,0%,-5%,-24%,-67*,-26%,-16%
COC(=O)c1ccc(CN(c2ccc(C)cc2)S(=O)(=O)c2ccc3c(c2)OCCO3)o1,-6%,-12%,3µM*,?,8%,-19%
N#Cc1ccc(-n2nccc2-c2cnc3n(c2=O)CCS3)cc1,-5%,-1%,27µM*,-15,5%,?
COc1cccc(CNC(=O)CCCn2ncn3c(cc4occc43)c2=O)c1OC,/,-4%,/,/,/,3%
CCOc1ccc(OCC)c(NS(=O)(=O)c2c(C(=O)N3CCCCCC3)c(C)n(C)c2C)c1,/,7%,/,/,/,9%
CCc1cccc(NC(=O)Cn2c(=O)n3nc(-c4cccc(F)c4)nc3c3ccccc32)c1,/,-2%,/,/,/,12%
Clc1ccccc1-c1nc(-n2ccnc2)c2ccccc2n1,/,-10%,/,/,/,56µM*
CCCC(=O)N1c2nc(C(C)C)nn2C2(CCCCC2)[C@@H]2CCCC[C@@H]21,/,-15%,/,/,/,2%
COc1ccc2c(c1)NC(c1cccnc1)=NC(c1ccc(F)cc1)=N2,/,-4%,/,/,/,16%
Cc1cc(N2CCN(c3ccc(F)cc3)CC2)n2nc(-c3ccc(Cl)cc3)nc2n1,/,0%,/,/,/,-2%
COc1cc(NCc2ccc3nc(N)nc(N)c3c2C)cc(OC)c1OC,/,-18%,/,/,/,25µM*
CCOc1ccccc1NC(=O)c1cn(C2CCCC2)c(=O)c2c1c1ccccc1n2C,/,-2%,/,/,/,9%
CNC(=O)/C(C#N)=C\c1ccc(CNS(=O)(=O)c2ccccc2)o1,-1%,-2%,-11%,-5,-8%,-7%
S=c1[nH]nc(-c2ccc(Cl)cc2Cl)n1-c1ccc2c(c1)OCCO2,-2%,-3%,27µM*,-16,-23%,-6%
O=c1[nH]c(C2CCN(S(=O)(=O)c3ccc([N+](=O)[O-])cc3)CC2)nc2c1nnn2Cc1ccccc1,-1%,-7%,-1%,-1,6%,-11%
Cc1ccc(C)c(N(C)C(=O)CCNC(=O)Cn2cnc3ccccc3c2=O)c1,/,-6%,/,/,/,5%
C=CCNC(=S)Nc1ccc(N(C)C)cc1,7%,2%,-24%,-3,-13%,79µM*
Cn1c(SCC(=O)NNC(=O)Cc2ccccc2)nc2ccccc2c1=O,4%,-5%,3.4µM*,?,29%,?
Cn1c(NCCc2ccccc2)cc(=O)n(C)c1=O,0%,-4%,0%,-14,-6%,-3%
SMILES,Rango complex inh,GCN5L2 inh,PLK1 PBD inh,PI5P4Ka inh,Rango release inh,VDR inh
CCCCn1c(N)c(N(Cc2ccccc2OC)C(=O)CSCC(=O)Nc2cccc(C)c2)c(=O)[nH]c1=O,-1%,-2%,30µM*,?,-7%,-19%
CC(=O)c1ccc(NC(=O)C2=CC(c3ccc(C)cc3)=NS(=O)(=O)N2C)cc1,/,-13%,/,/,/,13%
COc1ccc(CN(C)S(=O)(=O)c2nnc(NC(=O)C(C)C)s2)cc1OC,/,-6%,/,/,/,5%
CCn1c(=O)c(=O)[nH]c2cc(C(=O)NC3CCCC3)ccc21,0%,-2%,30µM*,-12,2%,?
CCc1ccc(CN(Cc2ccco2)c2cnc(S(C)(=O)=O)nc2C(=O)Nc2cccc(C)c2)cc1,/,-14%,/,/,/,3%
Cc1cccc(NC(=S)N2CCN(Cc3ccccc3)CC2)c1C,-5%,-3%,-3%,4,-1%,-5%
O=C(Nc1cc(S(=O)(=O)Nc2ccc(Cl)cc2)ccc1N1CCCCC1)c1ccc(F)cc1,-2%,-13%,12µM*,-4,-7%,?
Cc1ccc(Nc2nc3nonc3nc2Nc2cccc(C(F)(F)F)c2)cc1Cl,/,?,/,/,/,-8%
COCCNc1nc(NCc2ccccc2OC)c2sccc2n1,/,/,-5%,2,/,/
CN(Cc1ccco1)c1nc(-c2cccc(C#N)c2)nc2ccccc12,/,-4%,/,/,/,45µM*
CC1=C(C(=O)Nc2cccc(C(F)(F)F)c2)C2(CCN(C(C)C)CC2)OC1=O,/,-3%,/,/,/,8%
COc1cccc(-c2cncnc2Nc2ccc(F)cc2)c1,/,?,/,/,/,50µM*
Cc1cc(C)cc(NC(=O)C(=O)NC(C)c2ccccc2)c1 (stereo not drawn),/,-5%,/,/,/,-8%
COCCOC(=O)/C(=C/c1ccc(OC(=O)c2ccccc2)cc1)C(C)=O,0%,-1%,21µM*,0,-1%,22µM*
CCc1c(C)[nH]n(-c2ccc(Oc3ccccc3)c(S(=O)(=O)O)c2)c1=O,5%,-11%,13µM*,-18,-5%,?
C=CCn1c(=O)[nH]c2nc3cc(N=CN(C)C)c(C)cc3nc2c1=O,?,-2%,?,3,?,-9%
CC(=O)OCCCNc1cc(Sc2nc3ccccc3s2)c2nonc2c1[N+](=O)[O-],-4%,2%,2.1µM*,-16,7%,?
COC(=O)c1ccc(COC(=O)CNS(=O)(=O)c2ccccc2)cc1,-2%,?,4%,-1,8%,12%
Cc1onc(-c2ccccc2Cl)c1C(=O)N1CC(C)OC(C)C1 (stereo not drawn),0%,-2%,30µM*,/,8%,?
COc1cc([N+](=O)[O-])cc(/C=N/NC(=O)c2cc(C)nc3ccccc23)c1O,0%,-6%,4%,-27,0%,0%
Cc1cccc(/C=N/NC(=O)c2cc3c(s2)-c2ccccc2CC3)c1,2%,?,21µM*,3,-15%,-9%
COc1ccc2cc(-c3nc4ccc(C(=O)O)cc4[nH]3)c(=O)oc2c1,/,-9%,/,/,/,0%
CCOC(=O)c1c[nH]c2c3c(ccc2c1=O)CCCC3,-5%,-4%,-1%,/,2%,7%
